Source: PubChem
An excerpt weighted towards active compounds, which were near 4.2% of everything screened.
hgDAF12 agonist – H. glycines DAF-12 receptor agonists, primary screen, cell-based, luminescence, HEK293, GAL4 fusion, UAS-luciferase; Nuclear hormone receptor DAF-12 (Heterodera glycines), GAL4 fusion; HEK293 GAL4-hgDAF12 UAS-luciferase reporter, agonist luminescence; normalized to butyrate control; activation, % at 6.8 µM; 1.8% of 370,000 active; AID 687014, 2013;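 active means activation above a cutoff set at the mean of all screened compounds plus 3 SD, cut at about 10% in these data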
SMARCA2 act – SMARCA2 (BRM) function activators, primary screen, cell-based, luminescence, high throughput | MG213 cells, MMTV-luciferase reporter, dexamethasone, overnight | activation, % at 9.1 µM | 1% of 370,000 active | AID 652017, 2013; in the data active means activation above about 7.8%
DAX1 StAR inh – DAX1 (NR0B1) inhibitors on StAR promoter, primary screen, cell-based, luminescence, SF-1 (NR5A1), full-length DAX-1. HEK293T StAR-luciferase reporter, SF-1/DAX-1 repression relief. inhibition, % at 6.8 µM. 1.1% of 370,000 active. AID 652010, 2013;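 active means inhibition above the mean over all tested compounds plus 3 SD, cut at about 3.6% in these data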;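 further: higher inhibition means more luminescence from relief of DAX-1 repression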
hcDAF12 agonist – H. contortus DAF-12 nuclear receptor activators, primary screen, cell-based, luminescence, HEK293, lit1-tk-luc reporter | activation, % at 6.8 µM | HEK293 hcDAF-12 lit1-tk-luc reporter; 0% DMSO, 100% Δ7-dafachronic acid | 1.4% of 370,000 active;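 active means activation above the mean of all tested compounds plus 3 SD, cut at about 5.5% in these data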
ssDAF12 agonist – S. stercoralis DAF-12 nuclear receptor activators, primary screen, cell-based, luminescence, HEK293, GRIP1 co-expression, lit1-tk-luc | Nuclear hormone receptor DAF-12 (Strongyloides stercoralis) | HEK293 ssDAF-12/GRIP1 lit1-tk-luc reporter; % of 3 µM dafachronic acid response | activation, % at 6.8 µM | 1% of 370,000 active;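 active means activation above the mean over all tested compounds plus 3 SD, cut at about 0.9% in these data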
Each line names hits and unclear results; the compound was inactive in the other large screens.

COc1cc(O)sc1C=Nc1ccc(Cl)cc1Cl	ssDAF12 agonist 1.1
Oc1ccc2ccccc2c1N=Nc1ccccc1F	hcDAF12 agonist 6.4
Cn1cccc1-c1nc2ccc([N+](=O)[O-])cc2[nH]1	hgDAF12 agonist 11
O=C(O)c1cccc2cc(-c3ccccc3)oc(=O)c12	none
COc1cccc(NC(=O)Nc2ccc(C)c(Cl)c2)c1	hgDAF12 agonist 13.1
CCOC(=O)c1sc(-c2ccc(Br)cc2)cc1N	hgDAF12 agonist 11
COc1cccc(NC(=O)COC(=O)c2nc3nccc(C)n3n2)c1	none
COc1ccccc1CCn1cnc(-c2cccc(Cl)c2)c1CC(C)C	none
Cc1ccc(Sc2ccc(CO)cc2[N+](=O)[O-])cc1	ssDAF12 agonist 11
c1ccc(-c2noc(-c3ccncc3)n2)nc1	DAX1 StAR inh 3.8
CCCCNc1cccc2c1S(=O)(=O)N[C@H](C)CO2	none
CC(=O)NCCCNc1ccc([N+](=O)[O-])cc1	hcDAF12 agonist 6.1
Cc1ccccc1OCC(=O)Nc1ccc2c(c1)OCCO2	hgDAF12 agonist 12.8
Cc1cccc(C)c1NC(=O)C1(C)CSCC(=O)N1CCCn1ccnc1 (stereo not drawn)	ssDAF12 agonist 2.1
N/C(=N\OC(=O)c1ccccc1Br)c1ccc([N+](=O)[O-])cc1	hcDAF12 agonist 6.1
COc1ccc(-n2c(SCC(=O)NNC(=S)Nc3ccc(C)cc3)nnc2-c2ccccc2)cc1	none
O=C(Cc1sc(Nc2ccccc2)nc1-c1ccccc1)NCc1ccccn1	hgDAF12 agonist 10.9, hcDAF12 agonist 6.0
O=C(NC1CCCC1)C1C(c2ccc(C(F)(F)F)cc2)=Nc2ccccc2N1C(=O)c1cccc2ccccc12 (stereo not drawn)	none
CC(C)(C)OC(=O)/C=C/[C@@H](CC1CCCC1)Sc1ccc(C(C)(C)C)cc1	none
COc1ccc(CCn2c(-c3ccc(C(C)(C)C)cc3)n[nH]c2=S)cc1OC	SMARCA2 act 7.9
COc1ccc(S(=O)(=O)Cc2ccc(C(=O)NCCCN3CCc4ccccc4C3)o2)cc1	hcDAF12 agonist 5.8, ssDAF12 agonist 3.5
COc1ccc(NC(=O)C(C)N2C(=O)c3ccccc3S2(=O)=O)c(OC)c1 (stereo not drawn)	none
Cc1ccc(C)c(C2=CSC3=NCCN23)c1	hcDAF12 agonist 6.2
Cc1cc(N2CCN(S(C)(=O)=O)C[C@H]2C)ccc1N1CCN(Cc2ccccc2)[C@H](C)C1	none
O=C(CN1CCOCC1)c1c[nH]c2ccccc12	none
O=C(CSc1nc2ccccc2nc1N1CCOCC1)N1CCN(S(=O)(=O)c2cccc([N+](=O)[O-])c2)CC1	none
c1ccc(-c2noc(-c3ccc4c(c3)OCO4)n2)nc1	none
COc1ccc(NC(=O)n2ncc3c(C)cccc32)cc1OC	none
CC(COc1cccc(OC(F)(F)F)c1)CN1CCC(C(O)(c2ccccc2)c2ccccc2)CC1 (stereo not drawn)	none
COc1cc(F)c(S(=O)(=O)N2CCCN(S(=O)(=O)c3cccc(N)c3)CC2)c(F)c1	none (no result: SMARCA2 act, DAX1 StAR inh)
Cc1cc2c(c(=O)o1)[C@@]1(C(=O)N(C)c3ccccc31)C1=C(CC3(CCCCC3)OC1=O)O2	none
O=C(c1ccc(CSc2nc3ccncc3[nH]2)cc1)N1CCN(c2cccc(Cl)c2)CC1	none
COc1ccc(-c2noc(CCC(=O)N3CCC(c4cc(C)ccc4C)CC3)n2)cc1	ssDAF12 agonist 3.0
O=C(Nc1ccc(CN2CCCCC2)cc1)Nc1ccccc1Cl	none
COc1ccccc1NC(=O)N(C)C[C@H]1Oc2ncc(Br)cc2C(=O)N([C@H](C)CO)C[C@H]1C	ssDAF12 agonist 1.1
CC(C)=CCC/C(C)=C/CNCC(=O)N1c2ccccc2[C@]2(C)C[C@@H]3C(=O)N(C/C=C(\C)CCC=C(C)C)CC(=O)N3[C@H]12	none
O=c1oc2ccccc2cc1-c1nc2c(s1)CCc1ccccc1-2	none
COC(=O)c1sc(NC(=O)CSc2nnnn2C)nc1C	hcDAF12 agonist 5.6
O=S(=O)(N1CCCCC1)n1c(Cc2ccccc2)nc2ccccc21	ssDAF12 agonist 1.9
CSc1ccccc1NC(=O)CN(C)Cc1c(O)ccc2ccccc12	hcDAF12 agonist 6.2
CC12C=CC(C)(C3C(=O)NC(=O)C31)C1C3C(=O)NC(=O)C3C12 (stereo not drawn)	none
Cn1c(-c2ccc(CN3CCCCC3)o2)nc2ccccc21	hcDAF12 agonist 5.8, ssDAF12 agonist 1.2
COc1ccc(/C=N\NC(=O)Cc2cccn2C)cc1OCc1ccccc1	none
Cc1ccc(C)c(Nc2nc(N)c3ccccc3n2)c1	hgDAF12 agonist 11.6
Cc1nnc(C)n1/N=C/c1cc2ccccc2nc1Cl	none
CCC(=O)Nc1ccc(S(=O)(=O)Nc2ccccn2)cc1	ssDAF12 agonist 1.4
O=C(Nc1cccc(F)c1)OCCCN1CCC2(CCC(c3ccccc3)CC2)C1 (stereo not drawn)	none
O=C(OCC(F)(F)F)c1cccc(COc2ccc3ccccc3c2)c1	hgDAF12 agonist 14.6, DAX1 StAR inh 5.6, hcDAF12 agonist 6.1
CC(=O)C1=C(C)NC(SCC(=O)c2ccc(F)cc2)=C(C#N)C1CC(C)C (stereo not drawn)	hgDAF12 agonist 11.5
CCOc1cccc(C(=O)Nc2ccncc2)c1	none
O=[N+]([O-])c1cc(-c2cnc3ccccc3n2)ccc1Oc1ccc(Cl)cc1	ssDAF12 agonist 1.1
COc1cccc(NC(=S)N2CCN(C/C=C/c3ccccc3)CC2)c1	none
CC1CCCN(C(=O)Nc2ccc([N+](=O)[O-])cc2)C1 (stereo not drawn)	none
COC(=O)C1=CN(c2ccc(OC)cc2)C(N)=C(C#N)C1c1ccccc1F (stereo not drawn)	DAX1 StAR inh 3.8
Cc1c(C(=O)NCC2CCCO2)oc2ccc(Br)cc12 (stereo not drawn)	DAX1 StAR inh 3.8
COC(=O)[C@]12C[C@H](CC(=O)NCCCCc3ccccc3)C(=O)N(Cc3cccc4ccccc34)C1=C[C@H](C(C)(C)C)O[C@@H]2C	none
Cc1noc(C)c1-c1ccc(C(=O)NC2CCCCC2)c2occc12	ssDAF12 agonist 1.7
CC(C)Oc1cccc(C(=O)Nc2nnc([C@@H]3C[C@H](O)[C@@H](CO)O3)s2)c1	ssDAF12 agonist 1.0
C#CCN1CC(N(C)CCOC(=O)c2ccc([N+](=O)[O-])cc2)CS1(=O)=O (stereo not drawn)	none
O=C(C1CCCN(S(=O)(=O)c2ccc(F)cc2)C1)N1CCN(Cc2ccccc2)CC1 (stereo not drawn)	none
